Screens deposited in PubChem by National Center for Advancing Translational Sciences (NCATS).
Tb PFK inh = qHTS Assay to Find Inhibitors of T. brucei phosphofructokinase. T. brucei PFK, ADP-Glo luminescence. 0.17% of 330,000 active. AID 485367, 2010. Potency, µM (titrated, usually from 57.5 µM), hits mostly inhibitors. ATP-dependent 6-phosphofructokinase (Trypanosoma brucei brucei), O15648; further: nearly all actives have a fitted effect of over 60% in size
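Luminescent ADP detection (ADP-Glo, two-step: ATP depletion then ADP-to-ATP conversion for luciferase) reported PFK activity after 45 min room-temperature reaction of 1.25 nM enzyme with 0.5 mM F6P and 0.1 mM ATP at pH 8.0.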
USP2a inh = qHTS Assay for Inhibitors of Ubiquitin-specific Protease USP2a Using CHOP2 as the Reporter; USP2 core, Ub-CHOP2 coupled fluorogenic reporter, 485/531; Potency, µM (doses to about 38.3 µM), actives largely listed as inhibitors; 0.01% of 330,000 active; AID 463254, 2010
Target sequence (O75604 whole entry, looked up): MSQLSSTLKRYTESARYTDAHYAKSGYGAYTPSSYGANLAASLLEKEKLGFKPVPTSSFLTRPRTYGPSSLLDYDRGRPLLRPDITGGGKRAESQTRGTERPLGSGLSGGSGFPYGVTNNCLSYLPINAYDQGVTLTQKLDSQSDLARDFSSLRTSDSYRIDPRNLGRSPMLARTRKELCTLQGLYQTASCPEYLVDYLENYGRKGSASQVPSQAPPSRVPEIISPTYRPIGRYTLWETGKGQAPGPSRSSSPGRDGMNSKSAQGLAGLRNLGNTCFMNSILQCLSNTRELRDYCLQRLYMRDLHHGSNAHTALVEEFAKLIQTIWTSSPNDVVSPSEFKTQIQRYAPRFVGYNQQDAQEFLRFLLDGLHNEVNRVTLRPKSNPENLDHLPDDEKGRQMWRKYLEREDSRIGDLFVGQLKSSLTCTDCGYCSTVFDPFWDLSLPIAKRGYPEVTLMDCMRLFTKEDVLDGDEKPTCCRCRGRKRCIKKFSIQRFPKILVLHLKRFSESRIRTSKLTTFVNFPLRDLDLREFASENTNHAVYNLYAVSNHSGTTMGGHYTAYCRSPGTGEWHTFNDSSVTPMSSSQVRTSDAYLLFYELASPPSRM
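Cell-free coupled assay: 10nM USP2 core preincubated 30min RT with compound in Tris-HCl pH 8.0/CaCl2/CHAPS buffer, then 25nM Ub-CHOP2 and 25nM reporter substrate; fluorescence (Ex 485/Em 531) read after 60min RT, normalized to NEM inhibition, concentration-response curves fitted.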
GLS inhibitor = qHTS for Inhibitors of Glutaminase (GLS) | GLS enzymatic activity, qHTS titration | AID 624170, 2012 | Potency, µM (series often up to 45.5 µM), most hits filed as inhibitors | 0.21% of 410,000 active | Glutaminase kidney isoform, mitochondrial (Homo sapiens), O94925
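Enzyme dispensed in phosphate buffer (45 mM, pH 8.2, 0.02% Tween-20), compounds pinned in, then 1 mM L-glutamine solution and the glutamate oxidase–HRP–Amplex Red mix added; fluorescence read immediately and again after 30 min at room temperature.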
p53 reactivation = qHTS assay for re-activators of p53 using a Luc reporter. H1299 p53-A138V BP100-luciferase reporter, luminescence, 24 h. Potency, µM (doses to about 92.2 µM), actives largely listed as activators. 0.063% of 320,000 active; further: nearly all actives have a fitted effect of over 45% in size
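H1299 (p53-null), stable ts p53-A138V + BP100-Luc; 1000 cells/well, Opti-MEM/10% FBS; cpd 4 pt, 1:5; 24 h, 37 deg C, 5% CO2; detection reagent 10 min RT; luminescence.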
Hits are given with their value; – = inactive; ? = inconclusive; · = no result given. Compounds with a hit are over-represented: about 0.39% of the library has one in this group of screens. The call rests on the fitted dose curve; in most records, active means well fitted curve in the direction sought with a large enough effect; inconclusive means small, poorly fitted or top-dose-only effect, or another doubt; inactive means no such curve, though single readings can be large; an effect the other way counts as inactive or inconclusive.

SMILES | Tb PFK inh | USP2a inh | GLS inhibitor | p53 reactivation
COC1OC(COC(=O)c2ccccc2)C(OC(=O)c2ccccc2)C1OC(=O)c1ccccc1 (stereo not given) | – | – | – | –
CC(C)CC(=O)Nc1nnc(S(=O)(=O)N(CC(C)C)c2ccccc2)s1 | · | · | – | ·
COc1ccc(-c2cc(C#N)nc(Cl)n2)cc1 | – | – | – | –
NC(=O)Cc1ccc(Nc2nnc(-c3ccc(O)cc3)c3ccccc23)cc1 | – | – | 11µM | –
CCOc1ccc(S(=O)(=O)c2cc3cccc(OCC)c3oc2=O)cc1 | · | · | – | ·
Oc1ccc(/C=N/Nc2ccnc3cc(Cl)ccc23)cc1O | – | – | – | –
Cc1cc(C)c(Nc2n[nH]c(=S)s2)cc1C | · | · | – | ·
CCCCCOc1ccccc1CN1C(=O)C(=O)c2cc(C)ccc21 | · | · | – | ·
CCOc1ccccc1C(=O)Nc1cc2c(cc1N1CCCCC1)n(C)c(=O)n2C | · | · | – | ·
COC(=O)c1ccc(NC(=S)NC2CCCCC2)cc1 | – | – | – | –
O=[N+]([O-])c1ccc(C(=S)N2CCN(c3ccc(F)cc3)CC2)cc1 | – | – | 16µM | –
COc1ccc(CCNC(=O)c2nc(SCc3ccc(C)cc3)ncc2Cl)cc1OC | · | · | – | ·
CSC1=NC=C(C#N)C2=NC(c3c(Cl)cccc3Cl)NN12 (stereo not given) | · | · | 11µM | ·
CCCCN(CCCC)C(=O)c1cc2c(=O)n3ccccc3nc2s1 | · | · | – | ·
N#Cc1c[nH]n2c(NC3CCCC3)c(-c3cccc(Br)c3)nc12 | · | · | – | ·
CC(C)(C)c1ccc(C(=O)Nc2nc3nc(-c4ccccc4)cc(=O)n3[nH]2)cc1 | · | · | – | ·
Oc1ccc(-c2cnc(-c3ccc(O)cc3)nc2)cc1 | – | – | – | 14µM
CCN1CCc2c(sc(N)c2C#N)C1 | – | – | – | –
CCOC(=O)Cc1csc(N/N=C\c2cccc(Br)c2)n1 | – | – | 20µM | –
Cc1ccc(-n2c(Cc3cccc4ccccc34)n[nH]c2=S)c(C)c1 | – | – | 10µM | –
CCN(CCCNC(=O)c1nn(-c2ccc(OC)cc2)c(=O)c2c1c1ccccc1n2C)c1ccccc1 | · | · | – | ·
O=C(NNc1cccc(Cl)n1)c1c(F)cccc1F | – | – | 7.9µM | –
CC1=NN(c2ccc(Cl)c(C(=O)O)c2)C(=O)C1 | – | – | 13µM | –
COc1ccc(-c2csc(Nc3ncccc3C)n2)cc1OC | – | – | – | ?
COc1ccccc1N1CCN(c2ncnc3c2c(-c2ccccc2)cn3-c2cccc(C)c2)CC1 | · | · | – | ·
SMILES | Tb PFK inh | USP2a inh | GLS inhibitor | p53 reactivation
O=C(NCc1ccccc1F)c1cccc(NC(=O)N2CCSc3ncccc32)c1 | · | · | – | ·
Cc1cccc(N2CCN(C(=O)c3cn(C4CCCCC4)c(=O)c4c3c3ccccc3n4C)CC2)c1C | · | · | – | ·
COc1cc(C(=O)O)c2c(c1C)OC(=O)c1c(C)cc(O)c(C=O)c1O2 | · | · | 5.6µM | ·
COc1cc(CNc2ccc(N3CCOCC3)cc2)ccc1OCC(=O)NC(C)(C)C | – | – | – | –
COc1cc(/C=C(\C#N)c2ccccn2)cc(OC)c1O | – | – | – | –
CC(=O)Nc1ccc(OC(F)(F)C(F)F)c(NC(C)=O)c1 | – | – | – | –
CCC(C)NC(=O)CSC1=Nc2ccccc2C2=NC(c3ccccc3)C(=O)N12 (stereo not given) | – | ? | 13µM | –
O=C1OCC2OC(O)C(O)C(O)C2OC(=O)c2cc(O)c(O)c(O)c2-c2c(O)c(O)c3oc(=O)c4c(c(O)c(O)c5oc(=O)c2c3c54)-c2c1cc(O)c(O)c2O (stereo not given) | 0.95µM | 0.5µM | · | –
COc1cc(CNc2ccc(N3CCN(C(C)=O)CC3)cc2)ccc1OCc1ccccc1 | – | – | 13µM | –
CC(=O)Nc1ccc(NC(=O)c2ccc(-n3c(C)ccc3C)cc2)cc1 | – | – | – | 25µM
CNc1n[nH]c(=S)s1 | – | – | 14µM | –
Cc1nn2c(C)c(C(=O)N3CCN(c4ccc(Cl)cc4)CC3)cnc2c1-c1ccc(F)cc1 | · | · | – | ·
O=C(OC[C@H]1O[C@@H](OC(=O)c2cc(O)c(O)c(OC(=O)c3cc(O)c(O)c(O)c3)c2)[C@H](OC(=O)c2cc(O)c(O)c(OC(=O)c3cc(O)c(O)c(O)c3)c2)[C@@H](OC(=O)c2cc(O)c(O)c(OC(=O)c3cc(O)c(O)c(O)c3)c2)[C@@H]1OC(=O)c1cc(O)c(O)c(OC(=O)c2cc(O)c(O)c(O)c2)c1)c1cc(O)c(O)c(OC(=O)c2cc(O)c(O)c(O)c2)c1 | 0.095µM | 5µM | · | –
CC/C(O)=N/S(=O)(=O)c1ccc(-c2c(-c3ccccc3)noc2C)cc1 | · | · | – | ·
COc1ccc(-c2csc(Nc3ncccc3C)n2)cc1 | – | – | – | 45µM
COc1ccccc1Cn1c(=S)[nH]c2cc(C(=O)NCC3CCCO3)ccc2c1=O (stereo not given) | – | – | – | –
CC1CCCCC1NC(=O)COC(=O)c1c2c(nc3ccccc13)/C(=C\c1ccco1)CC2 (stereo not given) | · | · | 11µM | ·
Nc1ccc(Nc2ccccc2N)cc1 | – | – | – | –
C/C(=N/Nc1ccc(C(=O)O)cc1)c1ccc2c(c1)Nc1ccccc1S2 | · | · | – | ·
Oc1ccc(/C=N/Nc2ccnc3cc(Cl)ccc23)c(O)c1O | – | – | 13µM | –
Cc1cc(C)c2c(=O)n(CC(=O)NCCCN3CCN(c4ccccc4F)CC3)sc2n1 | 12µM | – | – | –
COC(=O)c1ccccc1NC(=O)CSc1nc2sc3c(c2c(=O)[nH]1)CCCC3 | · | · | – | ·
Fc1ccc(CSc2nncn3c2cc2occc23)c(Cl)c1 | · | · | – | ·
O=C(CSc1nc2c(cnn2-c2ccc(F)cc2)c(=O)[nH]1)Nc1ccc(Br)cc1 | · | · | 7.9µM | ·
O=C(O)c1cc(O)c2c(c1)[C@@H]([C@H]1c3cc(C(=O)O)cc(O)c3C(=O)c3c(O[C@@H]4O[C@H](CO)[C@@H](O)[C@H](O)[C@H]4O)cccc31)c1cccc(OC3O[C@H](CO)[C@@H](O)[C@H](O)[C@H]3O)c1C2=O (stereo not given in full) | ? | 3.2µM | ? | –
Cc1cc(C)c(S(=O)(=O)c2c(C)cccc2C)c(Cl)n1 | – | – | 11µM | –
COc1cc(/C=N/NC(=S)NCCN2CCOCC2)cc(OC)c1O | – | – | 4µM | –
O=C(/C=C/c1ccc(O)c(O)c1)c1ccccc1O | – | – | 5.6µM | ?
CC(C)NS(=O)(=O)c1ccc(OCC(=O)N2CCN(c3ccccc3F)CC2)cc1 | · | · | – | ·
